Data taken from PubChem BioAssay (NCI).
This is part of a sample that, as a whole, favours compounds with a hit. Of some 83,000 tested, about 20% had one in any assay.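 Single-concentration screen, 48 h exposure, 96-well plates. Endpoint: percent growth. Below 10 = active.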 Active and inactive are the calls of the source.

What follows are molecules tested on HCT-15 colon (assay: NCI-60 one-dose screen, 48 h (100 = growth as untreated, 0 = no growth, -100 = all killed)). Details: 10 µM unless noted.
Description: Growth inhibition of the HCT-15 human tumor cell line is measured as a screen for anti-cancer activity. Cells are grown in 96 well plates and exposed to the test compound for 48 hours. Compounds are tested at a single concentration, which is 10^-5 M for most compounds. The reported endpoint is percent growth (GI% or GIPRCNT), where numbers from 0 - 100% represent growth inhibition, and numbers from -100% - 0 represent cell death. For example, a value of 40 represents 60% growth inhibition. A value of 0 means no net growth occurred over the course of the experiment. A value of -40 indicates 40% of cells at the beginning of the experiment died by the end of the experiment. A value of -100 means all cells are dead at the end of the experiment.
NCI-60 Human Tumor Cell Lines Screen was performed using the standard one-dose NCI protocol, which is described in more detail at https://dtp.cancer.gov/discovery_development/nci-60/default.htm.
Compounds with GIPRCNT values below 10 were considered active. Activity score was based on GIPRCNT using the following formula: […]
Score is 0 for GIPRCNT values of 100 or above, 50 for GIPRCNT values of 0, and 100 for GIPRCNT values of -100.

SMILES | growth
COc1ccc2c(c1)/C(=C\c1sc(=S)[nH]c1O)C(C(=O)O)=N2 | 100% (inactive)
CCN(CC)CCCNC(=O)c1ccc(N)cc1 | 101% (inactive)
COc1cc(-c2ccc(N=Nc3c(O)c(C(=O)Nc4ccccc4OC)cc4ccccc34)c(OC)c2)ccc1N=Nc1c(O)c(C(=O)Nc2ccccc2OC)cc2ccccc12 | 101% (inactive)
Cc1cn(C2CCCCC2)c(=O)[nH]c1=O | 99.2% (inactive)
COc1ccc(CN2C(=O)/C(=C\c3cc(OC)c(OC)c(OC)c3)c3ccccc32)cc1 | -55.8% (active)
CNC1(C#N)CCN(Cc2ccccc2)CC1 | 104% (inactive)
COc1cc2nc(Nc3ccc(F)cc3)nc(N)c2cc1OC | 94.7% (inactive)
O[C@H]1CO[C@H]2[C@@H]1OC[C@@H]2Oc1ccc(Nc2ccnc(Nc3ccc(O[C@H]4CO[C@H]5[C@@H]4OC[C@@H]5O)c(Cl)c3)n2)cc1Cl | 26.4% (inactive)
COC(=O)c1ccc2oc(NC(=O)c3ccc(N4CCOCC4)c([N+](=O)[O-])c3)nc2c1 | 107% (inactive)
CCn1c(Sc2nnc(NC(=O)CSC(=S)N3CCCCC3)s2)nc2c1c(=O)n(C)c(=O)n2C | 49% (inactive)
CCCCNC(=O)NS(=O)(=O)c1ccc(N2N=C(c3ccc(C)cc3C)CC2c2ccc(N(C)C)cc2)cc1 (stereo not given) | 35.3% (inactive)
C[C@@H]1C(=O)N(C[C@H](Cc2ccccc2)N(Cc2ccccc2)Cc2ccccc2)[C@]1(Cc1ccccc1)C(=O)OC(C)(C)C | 70.9% (inactive)
CCCCCCCC/C=C\CCCCCCCC(=O)Oc1cccc2cccnc12 | 81.8% (inactive)
CCCCC1COc2cccc3c(SCC(=O)N(C)c4cccc(Cl)c4)cc[n+]1c23 (stereo not given) | 101% (inactive)
Nc1ccc(CCCCc2ccccc2)c(Cl)c1 | 89% (inactive)
O=C1CSC(c2ccc(O)cc2)N1c1nnc(Cn2cnnc2)o1 (stereo not given) | 110% (inactive)
Cc1nc(Nc2ccc(NC(=S)Nc3ccccc3)cc2)c2ccccc2n1 | 101% (inactive)
COc1ccc(C2CC(c3cnccn3)=NN2)cc1OC (stereo not given) | 107% (inactive)
NC(=S)N/N=C/C(=O)O | 93.7% (inactive)
CC(C)c1ccc(C(=O)OC(=O)c2ccc(C(C)C)cc2)cc1 | 95.1% (inactive)

SMILES | growth
Cc1cc(=O)[nH]c(N/N=C/c2cc(Br)ccc2O)n1 | 30.5% (inactive)
O=c1cc(-c2ccc(OCc3ccccc3)cc2)oc2c(I)c(OCc3ccccc3)cc(OCc3ccccc3)c12 | 104% (inactive)
COc1ccc(N=c2nc3sc4cc(Cl)ccc4n3c(N)c2C#N)cc1 | 99.5% (inactive)
Cc1nc(-c2ccccc2)cc2c(O)c(C(=O)N/N=C/c3ccc(N(C)C)cc3)[nH]c(=O)c12 | 83.1% (inactive)
C=C(C)[C@@H]1CC[C@]2(CN)CC[C@]3(C)[C@H](CC[C@@H]4[C@@]5(C)CCC(N)[C@@](C)(CO)[C@@H]5CC[C@]43C)[C@@H]12 (stereo not given in full) | -47.6% (active)
O=C1Nc2ccccc2/C1=N/N=C/c1ccsc1 | 98% (inactive)
O=C(NCCOCCOCCOCCNC(=O)c1cc2c(o1)C(=O)c1ccccc1C2=O)NC12CC3CC(CC(C3)C1)C2 | -74.7% (active)
Cc1c2c(cn1Cc1ccccc1)CCc1cn(C)nc1-2 | 95.1% (inactive)
CNC(=O)c1c(NC(=O)c2ccc(C(C)(C)C)cc2)sc2c1CCC(=O)C2 | -20.5% (active)
CC(C)N(CCOC(=O)Nc1ccccc1Cl)C(C)C | 108% (inactive)
Cc1nc(Nc2ccc(NC(=S)Nc3ccccc3)cc2)nc2nc(Nc3cccc(Cl)c3)[nH]c(=O)c12 | 98.2% (inactive)
CCCCN1CCN(c2ccc3nc(-c4ccc5nc(-c6cc(OC)c(OC)c(OC)c6)[nH]c5c4)[nH]c3c2)CC1 | 99.2% (inactive)
Cc1c(C(=O)O)nnn1-c1nccs1 | 98% (inactive)
Cc1cccc(-c2cc(O)c(C(=O)N3CCOCC3)s2)c1 | 21.4% (inactive)
Cc1nc2ccccc2c(/C=C/c2ccc(Cl)cc2)c1C(=O)/C=C/c1ccc(Cl)cc1 | -31.3% (active)
CCOC(=O)c1ccc(NC(=O)CCCN(CC)CC)cc1 | 105% (inactive)
OC(CBr)c1ccnc2ccccc12 (stereo not given) | 103% (inactive)
NS(=O)(=O)c1cn(-c2ncnc3nc[nH]c23)ccc1=O | 94% (inactive)
NC(=S)c1csc(CCNC(=O)c2ccccc2)n1 | 100% (inactive)
Cc1ccc(O)c(C(=O)c2ccccc2Cl)c1 | 99.5% (inactive)
